Laboratory results: the supplement of paper PMC10849652
The full data set covers some 7,900 targets. This sample favours those with a hit. About 0.6% of all pairs of compound and target were hits.

The targets below were run with c1cn2cc(-c3ccc4cn[nH]c4c3)nc(Nc3ccc(N4CCOCC4)cc3)c2n1 [entospletinib] (assay: log2 fold change, soluble protein after heating vs DMSO (PISA); higher = thermal stabilisation; K562 cells, 10 uM, 30 min; active = over 0.2 and 3.5 SD of the protein, either way, in both replicates (recomputed)).
Outline: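 K562 cells at 2×10^6 cells/mL were treated for 30 min with 10 μM compound, and aliquots were heated for 3 min over 48°C-58°C before pooling. Extraction used PBS with 0.5% NP-40 at 4°C, and soluble protein was the supernatant after 21,000xg for 90 min, measured by TMTpro 16plex LC-MS/MS with channel sums equalised. Thermal stability values, relative to control samples and from duplicates, are log2 fold changes.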

UniProt Q9P287, sequence (Q9P287 whole entry, looked up): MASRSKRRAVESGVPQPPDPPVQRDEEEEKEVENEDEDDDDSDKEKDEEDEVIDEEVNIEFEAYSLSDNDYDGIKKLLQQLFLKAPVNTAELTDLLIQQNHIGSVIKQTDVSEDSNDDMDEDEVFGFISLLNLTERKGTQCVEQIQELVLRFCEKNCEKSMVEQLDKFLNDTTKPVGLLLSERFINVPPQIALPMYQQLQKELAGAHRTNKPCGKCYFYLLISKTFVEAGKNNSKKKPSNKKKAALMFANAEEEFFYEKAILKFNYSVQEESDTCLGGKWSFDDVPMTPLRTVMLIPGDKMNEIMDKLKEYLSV
UniProt Q96GS6, sequence (Q96GS6 whole entry, looked up): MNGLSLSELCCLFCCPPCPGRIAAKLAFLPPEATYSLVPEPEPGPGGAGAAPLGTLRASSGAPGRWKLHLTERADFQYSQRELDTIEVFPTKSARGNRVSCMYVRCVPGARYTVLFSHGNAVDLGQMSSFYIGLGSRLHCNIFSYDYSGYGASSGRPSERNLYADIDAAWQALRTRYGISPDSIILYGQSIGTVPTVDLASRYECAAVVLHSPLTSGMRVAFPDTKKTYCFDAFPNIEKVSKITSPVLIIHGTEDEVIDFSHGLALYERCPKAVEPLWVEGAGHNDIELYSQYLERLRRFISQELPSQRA
UniProt Q9H7F0, sequence (Q9H7F0 whole entry, looked up): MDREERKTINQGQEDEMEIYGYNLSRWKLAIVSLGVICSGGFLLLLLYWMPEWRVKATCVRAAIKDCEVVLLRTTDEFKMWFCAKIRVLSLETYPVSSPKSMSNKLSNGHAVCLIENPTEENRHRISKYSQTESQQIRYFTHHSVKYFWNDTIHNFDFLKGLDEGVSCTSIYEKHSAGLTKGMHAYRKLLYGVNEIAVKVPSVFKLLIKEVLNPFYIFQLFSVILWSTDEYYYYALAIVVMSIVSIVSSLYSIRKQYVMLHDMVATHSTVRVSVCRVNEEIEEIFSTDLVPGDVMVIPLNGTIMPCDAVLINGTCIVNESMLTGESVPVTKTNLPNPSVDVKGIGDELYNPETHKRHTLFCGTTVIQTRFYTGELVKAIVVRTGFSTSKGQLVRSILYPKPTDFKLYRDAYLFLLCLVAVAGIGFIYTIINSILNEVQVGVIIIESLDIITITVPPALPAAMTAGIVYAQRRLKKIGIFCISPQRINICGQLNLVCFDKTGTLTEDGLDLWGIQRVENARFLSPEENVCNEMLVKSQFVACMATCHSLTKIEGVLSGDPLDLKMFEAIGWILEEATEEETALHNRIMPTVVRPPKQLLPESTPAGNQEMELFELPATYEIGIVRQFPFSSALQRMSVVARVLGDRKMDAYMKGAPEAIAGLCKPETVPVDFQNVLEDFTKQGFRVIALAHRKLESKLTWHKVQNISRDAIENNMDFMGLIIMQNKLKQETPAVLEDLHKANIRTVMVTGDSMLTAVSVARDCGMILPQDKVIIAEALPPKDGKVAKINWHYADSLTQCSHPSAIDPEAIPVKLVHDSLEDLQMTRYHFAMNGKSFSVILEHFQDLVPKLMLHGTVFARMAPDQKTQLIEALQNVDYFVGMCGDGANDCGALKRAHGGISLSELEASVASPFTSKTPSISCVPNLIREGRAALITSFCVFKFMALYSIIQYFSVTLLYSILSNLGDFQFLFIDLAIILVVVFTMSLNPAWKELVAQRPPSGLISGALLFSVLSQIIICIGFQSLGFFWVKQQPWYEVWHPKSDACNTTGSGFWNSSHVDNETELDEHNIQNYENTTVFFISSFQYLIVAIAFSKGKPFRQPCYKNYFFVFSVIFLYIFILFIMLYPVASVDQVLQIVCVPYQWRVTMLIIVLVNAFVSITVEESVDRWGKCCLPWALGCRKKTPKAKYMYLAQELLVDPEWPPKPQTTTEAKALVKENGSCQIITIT
UniProt Q7L1Q6, sequence (Q7L1Q6 whole entry, looked up): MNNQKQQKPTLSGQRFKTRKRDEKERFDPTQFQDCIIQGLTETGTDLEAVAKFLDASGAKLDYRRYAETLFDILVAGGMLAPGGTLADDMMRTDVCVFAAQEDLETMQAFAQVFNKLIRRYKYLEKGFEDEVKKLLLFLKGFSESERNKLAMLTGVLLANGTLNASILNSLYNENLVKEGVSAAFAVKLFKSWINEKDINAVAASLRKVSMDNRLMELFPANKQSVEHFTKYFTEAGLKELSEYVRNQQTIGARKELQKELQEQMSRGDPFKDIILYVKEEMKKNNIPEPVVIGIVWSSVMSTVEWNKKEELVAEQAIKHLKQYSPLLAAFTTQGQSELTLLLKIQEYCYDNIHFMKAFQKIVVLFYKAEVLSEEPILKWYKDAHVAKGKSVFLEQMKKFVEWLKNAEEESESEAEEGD
UniProt Q13685, sequence (Q13685 whole entry, looked up): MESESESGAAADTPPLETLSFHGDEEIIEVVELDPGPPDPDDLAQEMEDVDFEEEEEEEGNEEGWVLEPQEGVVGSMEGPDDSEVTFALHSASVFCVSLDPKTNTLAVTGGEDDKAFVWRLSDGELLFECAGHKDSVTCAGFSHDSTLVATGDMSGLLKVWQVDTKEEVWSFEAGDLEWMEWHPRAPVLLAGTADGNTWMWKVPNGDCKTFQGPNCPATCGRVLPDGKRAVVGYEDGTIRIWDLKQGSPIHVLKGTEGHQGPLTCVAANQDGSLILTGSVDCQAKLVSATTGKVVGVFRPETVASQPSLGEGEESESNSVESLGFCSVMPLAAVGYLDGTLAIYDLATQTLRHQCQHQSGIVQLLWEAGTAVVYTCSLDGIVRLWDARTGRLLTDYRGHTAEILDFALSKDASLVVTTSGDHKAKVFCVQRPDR
UniProt P15291, sequence (P15291 whole entry, looked up): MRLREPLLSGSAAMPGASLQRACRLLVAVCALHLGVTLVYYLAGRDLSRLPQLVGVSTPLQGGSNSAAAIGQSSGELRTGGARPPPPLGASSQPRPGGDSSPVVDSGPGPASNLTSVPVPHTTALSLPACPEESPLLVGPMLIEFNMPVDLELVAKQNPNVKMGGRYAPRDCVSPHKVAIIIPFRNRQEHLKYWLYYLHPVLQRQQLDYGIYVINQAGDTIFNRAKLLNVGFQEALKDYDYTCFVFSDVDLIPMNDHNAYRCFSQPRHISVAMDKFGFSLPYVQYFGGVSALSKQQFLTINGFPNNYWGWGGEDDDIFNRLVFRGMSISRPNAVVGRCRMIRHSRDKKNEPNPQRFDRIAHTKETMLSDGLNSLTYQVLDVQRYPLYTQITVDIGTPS
UniProt O14727, sequence (O14727 whole entry, looked up): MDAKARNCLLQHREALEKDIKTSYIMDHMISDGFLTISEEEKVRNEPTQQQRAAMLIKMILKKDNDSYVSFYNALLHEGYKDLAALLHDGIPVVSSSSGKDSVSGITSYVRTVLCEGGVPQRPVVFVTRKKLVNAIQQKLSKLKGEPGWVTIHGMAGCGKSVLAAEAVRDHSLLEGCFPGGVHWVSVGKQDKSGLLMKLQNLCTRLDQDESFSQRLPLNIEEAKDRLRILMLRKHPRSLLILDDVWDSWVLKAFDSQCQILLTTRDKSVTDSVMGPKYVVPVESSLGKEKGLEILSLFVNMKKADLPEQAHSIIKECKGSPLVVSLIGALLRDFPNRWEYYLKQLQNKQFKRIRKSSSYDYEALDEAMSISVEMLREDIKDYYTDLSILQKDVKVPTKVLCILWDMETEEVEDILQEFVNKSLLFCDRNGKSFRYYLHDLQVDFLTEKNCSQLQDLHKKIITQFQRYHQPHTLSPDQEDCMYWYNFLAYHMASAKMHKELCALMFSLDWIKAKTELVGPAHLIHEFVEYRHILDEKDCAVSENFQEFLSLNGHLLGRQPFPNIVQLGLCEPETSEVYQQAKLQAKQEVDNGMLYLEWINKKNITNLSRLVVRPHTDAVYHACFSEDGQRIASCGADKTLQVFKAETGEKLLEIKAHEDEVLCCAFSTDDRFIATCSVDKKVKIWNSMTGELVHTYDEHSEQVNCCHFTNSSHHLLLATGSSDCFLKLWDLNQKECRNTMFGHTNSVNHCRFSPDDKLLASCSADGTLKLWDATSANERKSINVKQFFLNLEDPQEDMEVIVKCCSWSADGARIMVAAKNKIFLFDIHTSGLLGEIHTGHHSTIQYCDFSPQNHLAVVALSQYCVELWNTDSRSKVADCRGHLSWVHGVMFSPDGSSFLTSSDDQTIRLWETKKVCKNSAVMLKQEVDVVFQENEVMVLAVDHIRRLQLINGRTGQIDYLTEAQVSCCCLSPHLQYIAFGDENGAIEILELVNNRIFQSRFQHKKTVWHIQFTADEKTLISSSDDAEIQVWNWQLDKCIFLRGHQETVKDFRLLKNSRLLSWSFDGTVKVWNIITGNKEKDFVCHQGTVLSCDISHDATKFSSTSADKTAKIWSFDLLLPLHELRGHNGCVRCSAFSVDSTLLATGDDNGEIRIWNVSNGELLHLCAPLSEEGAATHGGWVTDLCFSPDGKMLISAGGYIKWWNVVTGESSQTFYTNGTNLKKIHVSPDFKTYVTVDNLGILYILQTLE
UniProt Q9BR61, sequence (Q9BR61 whole entry, looked up): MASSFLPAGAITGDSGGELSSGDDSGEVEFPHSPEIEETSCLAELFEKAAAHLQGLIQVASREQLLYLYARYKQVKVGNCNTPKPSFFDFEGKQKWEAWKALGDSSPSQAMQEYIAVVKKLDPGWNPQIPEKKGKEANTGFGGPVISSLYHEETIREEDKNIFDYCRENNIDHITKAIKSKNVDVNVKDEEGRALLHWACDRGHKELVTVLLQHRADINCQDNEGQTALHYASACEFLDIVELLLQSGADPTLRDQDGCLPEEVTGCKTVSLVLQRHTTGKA
UniProt Q9Y2Y0, sequence (Q9Y2Y0 whole entry, looked up): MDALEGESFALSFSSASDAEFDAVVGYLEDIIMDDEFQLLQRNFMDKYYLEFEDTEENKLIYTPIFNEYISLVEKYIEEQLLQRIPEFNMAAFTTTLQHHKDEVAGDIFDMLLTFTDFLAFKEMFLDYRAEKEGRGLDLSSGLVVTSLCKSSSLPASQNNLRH
UniProt P36405, sequence (P36405 whole entry, looked up): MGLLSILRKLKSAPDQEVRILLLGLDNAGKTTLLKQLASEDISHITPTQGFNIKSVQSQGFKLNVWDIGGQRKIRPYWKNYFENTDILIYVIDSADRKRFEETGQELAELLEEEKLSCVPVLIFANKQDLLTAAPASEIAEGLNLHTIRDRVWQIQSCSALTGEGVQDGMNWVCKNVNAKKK

log2 fold change, inactive:
ATP11A (UniProt P98196) 0.158, APAF1 (UniProt O14727) -0.099, APPL1 (UniProt Q9UKG1) 0.027, ACP2 (UniProt P11117) -0.004, APLP2 (UniProt Q06481) -0.009, ADD2 (UniProt P35612) -0.008, ARL3 (UniProt P36405) 0.008, AP2A2 isoform 2 (UniProt O94973) 0.059, ARHGAP25 isoform 4 (UniProt P42331) 0.073, B4GALT1 (UniProt P15291) 0.039, BRAF (UniProt P15056) 0.035, AK6 (UniProt Q9Y3D8) -0.048, AGO1 (UniProt Q9UL18) -0.2, AKAP8L (UniProt Q9ULX6) 0.171, AFG1L (UniProt Q8WV93) -0.029, AKT1 (UniProt P31749) -0.04, AGAP3 isoform 4 (UniProt Q96P47) 0.036, AFDN isoform 5 (UniProt P55196) -0.041, ABHD17A isoform 2 (UniProt Q96GS6) -0.076, ALG3 (UniProt Q92685) 0.049, ADH5 (UniProt P11766) -0.025, ARL2BP (UniProt Q9Y2Y0) -0.06, ARMC10 (UniProt Q8N2F6) -0.001, BZW1 isoform 3 (UniProt Q7L1Q6) 0.03, ATOX1 (UniProt O00244) -0.005, AGRN (UniProt O00468) 0.018, BCCIP (UniProt Q9P287) -0.036, AIP (UniProt O00170) -0.031, AHCYL1 (UniProt O43865) 0.072, ATP13A3 (UniProt Q9H7F0) 0.042, ARL6IP4 (UniProt Q66PJ3) 0.034, ARAF (UniProt P10398) -0.003, BUB1B isoform 3 (UniProt O60566) -0.016, ACIN1 (UniProt Q9UKV3) -0.008, ACBD6 (UniProt Q9BR61) 0.035, ATP1B3 (UniProt P54709) -0.031, AAMP (UniProt Q13685) 0.063, ARFGAP1 (UniProt Q8N6T3) -0.032
